# HP1b binding inh = HP1-beta chromodomain-methylated histone interaction inhibition; P83916; AlphaScreen HP1-beta / biotin-H3K9me3 peptide binding; Potency, µM (top dose mostly 114 µM), most hits filed as inhibitors; actives 0.56% (n = 390,000); AID 540317; note: nearly all actives have a fitted effect of over 70% in size
#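 Compound inhibition of the preformed complex between 50 nM HP1-beta and 50 nM biotinylated H3K9me3 peptide was read by AlphaScreen. Buffer was PBS pH 7.4 with 0.01% Tween-20. Incubations ran 30 min at room temperature, with 10 ug/mL donor/acceptor beads.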
# BAZ2B block = inhibitors of human BAZ2B bromodomain; Q9UIF8; AlphaScreen BAZ2B-H3K14Ac peptide displacement; Potency, µM (top dose mostly 114 µM), most hits filed as inhibitors; actives 4.4% (n = 360,000); AID 504333; note: nearly all actives have a fitted effect of over 60% in size
#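 In this displacement format the biotinylated H3(5-23) peptide acetylated at Lys14 serves as ligand at 50 nM, with BAZ2B at 50 nM in PBS pH 7.4 containing 0.01% Tween-20. Donor and acceptor beads are 10 ug/mL final.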
# JMJD2A Tudor inh = blocks the human JMJD2A Tudor domain. AID 504339. Potency, µM (titrated, usually from 114 µM), actives largely listed as inhibitors. AlphaScreen JMJD2A-Tudor / H3K4me3 peptide binding. actives 4.4% (n = 390,000). O75164; note: nearly all actives have a fitted effect of over 50% in size
# GLS inhibitor = glutaminase GLS (human) inhibition; actives 0.21% (n = 410,000); GLS enzymatic activity, qHTS titration; Potency, µM (top dose mostly 45.5 µM), actives largely listed as inhibitors; O94925
# Target sequence (O94925 whole entry, looked up): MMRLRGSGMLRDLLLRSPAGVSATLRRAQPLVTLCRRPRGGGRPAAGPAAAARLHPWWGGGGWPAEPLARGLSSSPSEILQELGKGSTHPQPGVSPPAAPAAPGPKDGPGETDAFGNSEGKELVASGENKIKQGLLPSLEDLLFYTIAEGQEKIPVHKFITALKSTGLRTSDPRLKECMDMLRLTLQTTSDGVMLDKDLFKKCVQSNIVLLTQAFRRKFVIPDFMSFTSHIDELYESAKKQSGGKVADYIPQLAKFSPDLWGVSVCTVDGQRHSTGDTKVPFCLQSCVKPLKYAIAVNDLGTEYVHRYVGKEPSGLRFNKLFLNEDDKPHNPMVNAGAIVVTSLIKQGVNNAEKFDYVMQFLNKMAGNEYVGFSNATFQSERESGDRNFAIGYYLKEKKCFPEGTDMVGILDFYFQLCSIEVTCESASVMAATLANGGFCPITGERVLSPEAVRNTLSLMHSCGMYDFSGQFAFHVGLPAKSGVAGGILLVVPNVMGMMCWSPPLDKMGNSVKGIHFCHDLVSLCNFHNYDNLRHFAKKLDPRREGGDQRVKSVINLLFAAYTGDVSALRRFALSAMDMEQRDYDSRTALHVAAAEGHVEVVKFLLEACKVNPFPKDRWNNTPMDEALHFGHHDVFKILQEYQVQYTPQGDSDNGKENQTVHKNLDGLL
#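 Coupled fluorescence readout: glutamate oxidase/HRP/Amplex Red detect glutamate formed by hKGA from L-glutamine (1 mM solution added). Buffer 45 mM KH2PO4 pH 8.2, 0.02% Tween-20; reads at t0 and 30 min RT.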
# G9a inh = G9a (human) methyltransferase inhibition | Potency, µM (highest dose often 102 µM), usual class: inhibitors | Q96KQ7 | G9a H3K9 monomethylation, AlphaScreen, 2 h | actives 8.8% (n = 350,000); note: nearly all actives have a fitted effect of over 75% in size
#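 Signal arises when biotinylated H3K9 peptide, once monomethylated, bridges streptavidin donor and antibody-captured acceptor beads. Enzyme at 20 nM was preincubated 15 min with test compounds; peptide 500 nM and SAM 20 uM then reacted for 2 h.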
# Hits are given with their value; i = inactive; ? = inconclusive; nt = no result given; [ ] = dose if it differs, or a comment. A selection: hits, their analogues and other compounds. The true share with any hit is near 10%. Calls come from the whole dose curve; as a rule, active = well fitted curve in the direction sought with a large enough effect; inconclusive = small, poorly fitted or top-dose-only effect, or another doubt; inactive = no such curve, though single readings can be large; an effect the other way counts as inactive or inconclusive.
SMILES,HP1b binding inh,BAZ2B block,JMJD2A Tudor inh,GLS inhibitor,G9a inh
CN(CC(=O)Nc1ccc(Cl)cc1)C(=O)c1ccc(-n2cncn2)c([N+](=O)[O-])c1,i,i,i,i,i
CC1CN(C(=O)COc2ncnc3ccccc23)CC(C)O1 (stereo not given),i,i,i[11.4 µM],i,i
COc1ccccc1NC(=O)Nc1ccnn1C1CCN(C(=O)c2ccccn2)CC1,i,i,i,i,i
Cc1c(C(=O)N2CCC(C)CC2)oc2ccc(S(=O)(=O)N3CCC4(CC3)OCCO4)cc12,i,i,i,i,?
CCC(=O)c1ccccc1OCCN1CCN(CC)CC1,?,35µM,14µM,i,14µM
CCCCC(=O)Nc1ccc(C(=O)NNC(=S)NC(=O)c2ccco2)cc1,i,i,i,i,25µM
C=CCn1c(-c2ccc(F)cc2)n[nH]c1=S,i,i,7.08µM,i,20µM
COc1ccccc1-c1nc2ccccc2c(=O)n1O,i,?,i,i,35µM
Cc1ccc(-c2nc3ccccc3c(=O)n2NC(=S)N(C)C)cc1,?,i,i,i,4µM
CCCCN1C(=O)C(=O)N(CC(=O)NC2CCCc3ccccc32)C1=O (stereo not given),?,i,5.01µM,i,i
Cc1cccc(-n2nc3c(c2NC(=O)c2ccc(Br)o2)CSC3)c1,i,i,i,i,39.8µM
Cc1ccc(NC(=O)CCC(=O)NNC(=O)c2cccs2)c(C)c1,i,i,i,i,i
CCN(CC)S(=O)(=O)c1ccc2c(c1)NC(=O)C1CCCN21 (stereo not given),i,i,i,i,i
O=C(NNS(=O)(=O)c1ccc(F)cc1)c1ccc(O)cc1,i,?,i,i,nt
CC1CCCCN1C(=O)CNCc1ccc(F)cc1 (stereo not given),?,79µM,3.2µM,i,?
Cc1ccc(S(=O)(=O)N2C(=O)[C@@H]3Cc4ccccc4CN3C2=O)cc1,i,i,7.9µM,i,40µM
O=C(COC(=O)c1ccccc1[N+](=O)[O-])NNC(=O)c1cccs1,i,i,i,i,i
CCN(CC)CCN(C(=O)c1ccc2c(c1)CCCC2)c1nc2ccc(F)cc2s1,i,nt,i,i,50µM
COc1ccc(CN2CCN(C)CC2)cc1OCc1ccccc1,i,i,i,i,?
NCc1cc2c3c(c1)CCCN3CCC2,i,50µM,i,i,16µM
CCC(C)c1ccc(OCCCCN2CCOCC2)cc1 (stereo not given),?,50µM,35µM,i,10µM
COc1cccc(-c2nn3c(-c4cc(C)[nH]n4)nnc3s2)c1,i,i,i,i,i
O=C(CCS(=O)(=O)c1ccccc1)Nc1ccc(Cl)cn1,?,?,i,i,45µM
O=c1c(-c2ccco2)[n+]([O-])c2ccccc2n1OCc1ccccc1,?,i,50µM,i,6.3µM
CCNCCNC(=O)c1c(O)c2ccccc2n(CC)c1=O,i,i,i,i,11µM
SMILES,HP1b binding inh,BAZ2B block,JMJD2A Tudor inh,GLS inhibitor,G9a inh
COc1cc(C=C2C(=O)OC(C)(C)OC2=O)ccc1OCC(=O)Nc1ccccc1,i,i,i,i,?
CN(C)CCN(C(=O)c1ccc2ccccc2c1)c1nc2c(F)cccc2s1,i,i,?,i,40µM
COc1ccc([N+](=O)[O-])cc1NCc1ccccc1C,i,i,32µM,i,?
COC(=O)c1sc(NC(=O)c2ccco2)c(C#N)c1C,i,i,i,i,35µM
O=[N+]([O-])c1ccc(Cl)c(S(=O)(=O)Nc2ccc3cn[nH]c3c2)c1,i,nt,i,i,nt
Cc1nn(CCC(=O)NNC(=S)Nc2cccc(Cl)c2)c(C)c1[N+](=O)[O-],i,i,i,i,8.9µM
O=C(Nc1cc(Cl)cc(Cl)c1)c1cnn2cccnc12,i,i,i,i,i
Cc1nnc(SCC(=O)NC2CCCC2)n1CCc1ccccc1,i,i,i,i,i
Cn1cccc1/C=C1/SC(=S)N(CC(=O)O)C1=O,i,i,i,i,50µM
O=C(c1cc(S(=O)(=O)Nc2ccccc2F)c(Cl)cc1Cl)N1CCN(CCO)CC1,i,i,i,i,?
CCN1/C(=C/c2sc(-c3ccccc3C)c[n+]2C)Sc2ccccc21,i,i,?,i,11µM
CN1CCN(Cc2c(O)ccc3cc(-c4ccc(Cl)cc4)c(=O)oc23)CC1,i,i,i,i,i
COc1ccc(C2Nc3ccc(Cl)cc3C(=O)N2Cc2ccccc2)cc1COc1ccc(NC(C)=O)cc1 (stereo not given),nt,nt,56µM,nt,nt
Cc1nc(NC(=O)c2ccccc2)sc1C,i,i,i,i,i[0.501 µM]
Oc1c(Cl)cc(CN2CCCCC2)c2cccnc12,nt,3.5µM,nt,nt,i[2.33 µM]
CCCCN(C)S(=O)(=O)c1cc(Br)cc2c1N(C(=O)C1CC1)CC2,i,i,i,i,i
CN(CCOc1ccc(Cl)cc1)CC(O)c1ccccc1 (stereo not given),71µM,20µM,1.1µM,i,3.5µM
CN(C)S(=O)(=O)c1ccc(NC(=S)NC(=O)c2ccc(Br)o2)cc1,nt,i,nt,nt,56.2µM
COC(=O)[C@@]1(Cc2ccc(OC)cc2)[C@H]2c3cc(C(=O)N4CCCC4)n(Cc4ccccc4)c3C[C@H]2CN1C(=O)c1ccccc1,nt,nt,nt,i,nt
CC(C)(O)[C@@H]1[C@@H]2C[C@@]3(CC[C@]4(C)C(CCC5[C@@]6(C)CC[C@H](O)C(C)(C)C6CC[C@]54C)[C@@H]13)C(=O)O2 (stereo not given in full),i,nt,i,i,nt
COc1cccc(N2CCN(C(=O)C3CCN(S(=O)(=O)c4c(C)noc4/C=C/c4ccccc4F)CC3)CC2)c1,i,i,i,i,i
